Measured values as given in PubChem BioAssay.
Values joined by “and” are separate entries in the source; they are usually repeats but may differ in a detail not shown here. Equal entries are not always repeated. Results filed as inconclusive are left out. Active and inactive are the calls of the source. Cut-off read from the data, not from the text of the source, unless noted: active = inhibition above about 80%; inactive = the rest.

Key:
[1] = growth inhibition of DIPG glioma cells, dose response, cell-based, SU-DIPG-XVII, MIPE5.0, CellTiter-Glo, qHTS (AID 1347060; cut-off not given, nearly all actives have AC50 up to about 26 µM;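 note: cells exposed to compound for 48 hours before viability readout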); conditions: SU-DIPG-XVII viability, CellTiter-Glo ATP luminescence
[2] = growth inhibition of DIPG glioma cells, dose response, cell-based, SU-DIPG-IV, MIPE4.0, CellTiter-Glo, qHTS (AID 1347063; cut-off not given, nearly all actives have AC50 up to about 30 µM;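 note: compound exposure lasted 48 hours before the viability readout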); conditions: SU-DIPG-IV viability, CellTiter-Glo ATP luminescence
[3] = growth inhibition of DIPG glioma cells, dose response, cell-based, SU-DIPG-XIII, MIPE5.0, CellTiter-Glo, qHTS (AID 1347064; cut-off not given, nearly all actives have AC50 up to about 23 µM;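 note: cells exposed to compound for 48 hours before the viability read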); conditions: SU-DIPG-XIII viability, CellTiter-Glo ATP luminescence
[4] = viability loss in pontine glioma line – cell-based, SU-DIPG-XXV, MIPE5.0, CellTiter-Glo, qHTS, dose response (AID 1347065; cut-off not given, nearly all actives have AC50 up to about 26 µM;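 note: cells exposed to compound for 48 hours before ATP readout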); conditions: CellTiter-Glo ATP luminescence
[5] = SU-DIPG-VI glioma cell viability, MIPE4.0 library, CellTiter-Glo luminescence, qHTS (AID 1347066; cut-off not given, nearly all actives have AC50 up to about 30 µM;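 note: cells exposed to compound for 48 hours before readout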); conditions: CellTiter-Glo ATP luminescence
[6] = JHH-DIPG-1 glioma cell viability, MIPE5.0 library, CellTiter-Glo luminescence, qHTS (AID 1347067; cut-off not given, nearly all actives have AC50 up to about 26 µM;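 note: cells exposed to compound for 48 hours before readout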); conditions: JHH-DIPG-1 glioma viability, CellTiter-Glo ATP luminescence
[7] = SU-DIPG-XXV glioma cell viability, MIPE5.0 library, qHTS (AID 1347068; cut-off not given, nearly all actives have IC50 up to about 30 µM;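 for IC50: cells exposed to compound for 48 hours before viability readout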)
[8] = sensitizers of A549 cells to miR-34 induction, primary screen, imaging, A549 dox-inducible miR-34, nuclei and caspase counts (AID 1347080;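 active = compounds whose cell count with miR-34 switched on is under 0.7 times the count with it off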); conditions: A549 miR-34 inducible, Hoechst nuclei count, 48 h
[9] = survival rescue of mitochondrial mutant cells in low glucose, primary screen, MELAS cybrids, Rieske KO mouse fibroblasts, CellTiter-Glo (AID 1508586;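 active = mean z-score across replicates of 1.96 or higher in either the MELAS or the Rieske mutant cell line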;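 note: z relative to plate mean and SD of compound and empty wells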)
[10] = LFS_MB_P medulloblastoma growth inhibition, cell-based, chromothripsis tumors, cisplatin or BGB combos (AID 1671449); conditions: LFS_MB_P medulloblastoma cells;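 note: cells exposed for 96 hours; 0% = vehicle DMSO and 100% = killing by high DMSO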
[11] = HDN33 neuroblastoma growth inhibition, cell-based, chromothripsis tumors, cisplatin or BGB combos (AID 1671450); conditions: HDN33 neuroblastoma cells, stronger effect = higher value;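 note: cells exposed to compound for four days; 0% = vehicle DMSO and 100% = cell killing by high DMSO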
[12] = ICB984 medulloblastoma cell growth inhibition, synergistic combos for chromothripsis tumors, cisplatin or BGB combos (AID 1671451; call rule not given here;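 note: cells exposed for 96 hours before readout; 0% = vehicle DMSO and 100% = killing by high DMSO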); conditions: ICB984 medulloblastoma cells, drug combinations, stronger effect = higher value
[13] = HTB85 osteosarcoma cell growth inhibition, synergistic combos for chromothripsis tumors, BGB or cisplatin IC20 combos (AID 1671453); conditions: HTB85 osteosarcoma cells, drug combinations, stronger effect = higher value;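 note: cells exposed for 96 hours before readout; 0% = vehicle DMSO and 100% = high DMSO killing control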
[14] = MDA-MB-436 breast carcinoma cell growth inhibition, synergistic combos for chromothripsis tumors, BGB or cisplatin combos (AID 1671458; call rule not given here;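 note: cells exposed for 96 hours; 0% = vehicle DMSO and 100% = killing by high DMSO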); conditions: MDA-MB-436 breast carcinoma growth inhibition, drug combinations, stronger effect = higher value
[15] = growth inhibition of BT084 medulloblastoma cells, cell-based, ICGC_MB145, cisplatin and BGB IC40 combos (AID 1671461); conditions: drug combinations, stronger effect = higher value;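 note: cells exposed to drugs for 96 hours; 0% = vehicle DMSO and 100% = high DMSO full killing control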
[16] = growth inhibition of RCMB18 medulloblastoma cells, cell-based, cisplatin and BGB IC40 combos (AID 1671462); conditions: stronger effect = higher value;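 note: cells exposed to compound for four days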
[17] = growth inhibition of CRL1545 osteosarcoma cells, cell-based, cisplatin and BGB IC20 combos (AID 1671464); conditions: stronger effect = higher value;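 note: cells exposed to compound for 96 hours before readout; 0% = vehicle DMSO and 100% = high DMSO killing control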
[18] = stronger effect = lower value, cell number ratio, induced over uninduced
[19] = measured here: relative caspase fold change +Dox/-Dox
[20] = measured here: total cells with miR-34 induction, stronger effect = lower value
[21] = measured here: total cells without miR-34 induction
[22] = MELAS cybrid survival, CellTiter-Glo 48 h, stronger effect = higher value
[23] = Rieske KO mouse fibroblast survival, CellTiter-Glo 72 h
[24] = measured here: with BGB IC20 combination, at 0.5 µM
[25] = measured here: with cisplatin IC20 combination, at 0.5 µM

With CC1(C)CCC2=C(O1)c1ccccc1C(=O)C2=O as the molecule, how does the AC50 [1] read?
The AC50 was 11.8 µM (active).

What about the AC50 [2] of the same molecule?
The AC50 was 20.9 µM (active).

What about the AC50 [3] of the same molecule?
The AC50 was 6.61 µM (active).

What about the AC50 [4] of the same molecule?
The AC50 was 9.34 µM (active).

What about the AC50 [5] of the same molecule?
Its AC50 is 20.9 µM (active).

And the AC50 [6]?
Its AC50 is 7.42 µM (active).

What about the IC50 [7] of the same molecule?
The IC50 was 23.5 µM (active).

What about the fold change [8, 18] of the same molecule?
Its fold change is 1.06 (inactive) and 1.01 (inactive).

And the fold change [8, 19]?
Its fold change is 0.218 and 1.14 and 0.258.

And the cell count [8, 20]?
Its cell count is 1260 and 1140 and 1760.

What about the cell count [8, 21] of the same molecule?
The cell count was 1190 and 1130 and 1740.

And the z-score [9, 22]?
The z-score was 1.23 (inactive).

What about the z-score [9, 23] of the same molecule?
The z-score was -4.3.

What about the inhibition ([10]; at 0.5 µM, stronger effect = higher value) of the same molecule?
Its inhibition is -7.4% (inactive) and 16.4% (inactive).

And the inhibition ([10]; measured here: combination with BGB IC20, at 0.005 µM)?
Its inhibition is -31.4% and 0.116%.

And the inhibition ([10]; measured here: combination with BGB IC40, at 0.005 µM)?
Its inhibition is -87% and -10.2%.

What about the inhibition ([10]; measured here: combination with BGB IC40, at 0.05 µM) of the same molecule?
The inhibition was -28.3% and -0.424%.

And the inhibition ([10]; measured here: combination with cisplatin, at 0.5 µM, stronger effect = higher value)?
The inhibition was 51.9% and 10.9%.

What about the inhibition ([10]; measured here: combination with cisplatin, at 5 µM, stronger effect = higher value) of the same molecule?
Its inhibition is 111% and 116%.

What about the inhibition ([11]; BGB combo, at 5 µM) of the same molecule?
Its inhibition is 99.6% and 99%.

And the inhibition ([11]; at 0.5 µM)?
Its inhibition is -4.92% (inactive) and -3.55% (inactive).

What about the inhibition ([11]; cisplatin combo, at 5 µM) of the same molecule?
Its inhibition is 99% and 99.1%.

And the inhibition [11, 24]?
Its inhibition is -10.6% and -8.55%.

And the inhibition [11, 25]?
The inhibition was 4.95% and -8.23%.

And the inhibition ([11]; single agent, at 5 µM)?
The inhibition was 99.5% and 99.2%.

What about the inhibition ([12]; BGB IC20 combo, at 0.005 µM) of the same molecule?
Its inhibition is -11% and 11%.

And the inhibition ([12]; BGB IC40 combo, at 0.005 µM)?
The inhibition was -16.5% and -32.8%.

What about the inhibition ([12]; BGB IC40 combo, at 0.05 µM) of the same molecule?
The inhibition was 91.3% and 98.3%.

And the inhibition ([12]; at 0.5 µM)?
The inhibition was -22.3% (inactive) and -31.1% (inactive).

What about the inhibition ([12]; cisplatin combo, at 0.05 µM) of the same molecule?
The inhibition was 91.3% and 98.3%.

What about the inhibition ([12]; cisplatin combo, at 0.5 µM) of the same molecule?
Its inhibition is -20.6% and -42.9%.

What about the inhibition ([12]; cisplatin combo, at 5 µM) of the same molecule?
Its inhibition is -38.6% and -41.8%.

What about the inhibition ([12]; measured here: 5 uM single agent, at 5 µM) of the same molecule?
The inhibition was 2.52% and -3.56%.

And the inhibition ([13]; at 0.5 µM)?
Its inhibition is -5.23% (inactive) and 6.87% (inactive).

What about the inhibition ([13]; measured here: with BGB IC20, at 0.5 µM) of the same molecule?
Its inhibition is 23.7% and 5.32%.

And the inhibition ([13]; measured here: with BGB IC20, at 5 µM)?
Its inhibition is 76.7% and 64.8%.

And the inhibition ([13]; measured here: with cisplatin IC20, at 0.5 µM)?
Its inhibition is -20.9% and 1.14%.

And the inhibition ([13]; measured here: with cisplatin IC20, at 5 µM)?
Its inhibition is 61.5% and 60.9%.

What about the inhibition ([13]; single agent, at 5 µM) of the same molecule?
Its inhibition is 70.5% and 62.3%.

What about the inhibition ([14]; at 0.5 µM) of the same molecule?
The inhibition was -2.8% (inactive) and -3.21% (inactive).

What about the inhibition ([14]; measured here: BGB combination, at 0.5 µM) of the same molecule?
Its inhibition is 3.02% and -1.78%.

What about the inhibition ([14]; measured here: BGB combination, at 5 µM) of the same molecule?
The inhibition was 81.9% and 78.2%.

And the inhibition ([14]; measured here: cisplatin combination, at 0.5 µM)?
Its inhibition is -22.4% and -3.57%.

And the inhibition ([14]; measured here: cisplatin combination, at 5 µM)?
Its inhibition is 86.7% and 87.2%.

What about the inhibition ([15]; at 0.5 µM) of the same molecule?
Its inhibition is -12.5% (inactive) and -0.136% (inactive).

What about the inhibition ([15]; cisplatin combination, at 0.5 µM) of the same molecule?
The inhibition was -14.9% and 2.47%.

What about the inhibition ([15]; cisplatin combination, at 5 µM) of the same molecule?
The inhibition was 78.1% and 100%.

What about the inhibition ([15]; measured here: BGB IC40 combination 0.05 uM, at 0.05 µM) of the same molecule?
Its inhibition is -20.9% and -18.5%.

And the inhibition ([15]; single agent, at 5 µM)?
Its inhibition is 99.5% and 99.6%.

And the inhibition ([16]; at 0.5 µM)?
Its inhibition is -1.45% (inactive) and 6.25% (inactive).

And the inhibition ([16]; cisplatin combo, at 5 µM)?
Its inhibition is 101%.

What about the inhibition ([16]; measured here: BGB IC40 combination, at 0.05 µM) of the same molecule?
Its inhibition is -6.29% and -29%.

And the inhibition ([16]; measured here: combination with cisplatin, at 0.5 µM)?
Its inhibition is -0.361% and 36.6%.

And the inhibition ([16]; single agent, at 5 µM)?
Its inhibition is 98.1% and 99.3%.

And the inhibition ([17]; at 0.5 µM)?
Its inhibition is 36.2% (inactive) and 22.6% (inactive).

And the inhibition [17, 24]?
The inhibition was 33.7% and 14.6%.

And the inhibition [17, 25]?
The inhibition was 36.4% and 26.5%.

And the inhibition ([17]; single agent, at 0.05 µM)?
Its inhibition is -59.2% and -23.1%.

What about the inhibition ([17]; single agent, at 5 µM) of the same molecule?
The inhibition was 98.9% and 98.3%.

For COc1cccc2cc(-c3nc(C4CCC(C(=O)O)CC4)n4ncnc(N)c34)[nH]c12 (stereo unspecified), which AC50 [1] is on record?
Its AC50 is 5.9 µM (active).

And the AC50 [2]?
Its AC50 is 0.166 µM (active).

What about the AC50 [3] of the same molecule?
The AC50 was 3.72 µM (active).

And the AC50 [4]?
Its AC50 is 2.63 µM (active).

And the AC50 [6]?
Its AC50 is 1.18 µM (active).

And the outcome [7]?
Its outcome is “inactive”.

And the fold change [8, 18]?
Its fold change is 0.965 (inactive).

What about the fold change [8, 19] of the same molecule?
The fold change was 0.637.

And the cell count [8, 20]?
The cell count was 3250.

What about the cell count [8, 21] of the same molecule?
Its cell count is 3360.

And the z-score [9, 22]?
The z-score was 4.23 (active).

And the z-score [9, 23]?
Its z-score is -0.621.
